Screening data (PubChem BioAssay)
PriA SSB inh – K. pneumoniae PriA-SSBct interaction inhibition; inhibition, % at 33 µM; AID 1272365; AlphaScreen SSBct-PriA binding, biotinylated peptide; actives 0.6% (n = 430,000); in the data active means inhibition mostly above about 37%, no sharp cut-off; inactive means mostly below about 20%;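 further: plate controls were negative control peptide for no effect and reference peptide for full effect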
RecA splice inh – blocks M. tuberculosis RecA intein splicing; P9WHJ3; cell-free RecA intein splicing, fluorescence; inhibition, % (no concentration beside the values); actives 0.75% (n = 290,000); AID 2221; in the data active means inhibition above about 30%;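 further: 0% = vehicle wells and 100% = reference inhibitor control wells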
BJeLR lethal – kills HRASV12-expressing BJeLR cells. BJeLR (HRASV12) viability, CellTiter-Glo ATP luminescence, 48 h. inhibition, % (test concentration not listed). actives 0.17% (n = 300,000); in the data active means inhibition above about 50%
PrP UTR inh – suppresses PrP 5' UTR mRNA reporter expression | cell-based PrP 5' UTR mRNA reporter, plate reader | inhibition, % (no concentration beside the values) | actives 0.35% (n = 340,000) | AID 488862; in the data active means inhibition above about 52%; further: 0 = median of the neutral control wells
PfHsp40 rescue – restores yeast growth despite PfHsp40 toxicity; S. cerevisiae expressing PfHsp40, growth rescue, ATP luminescence; growth rescue, % at 12.5 µM; actives 0.68% (n = 340,000); in the data active means growth rescue above about 28%, passing the limit was not always enough;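 further: yeast W303a lacking pdr1 and pdr3 grown in galactose medium; growth measured after three days at 30 °C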
PrPC TRFRET – reduces human prion protein on the cell surface; cell surface PrPC, TR-FRET read-out; actives 0.43% (n = 370,000); P04156; inhibition, % at 13.8 µM; in the data active means inhibition above about 24%; further: 0% = median of the test wells and 100% = reference compound wells
PrPC TRFRET cf – confirmation of inhibitors of cell surface human prion protein; shares compounds with PrPC TRFRET; cell surface PrPC level, TR-FRET; inhibition, % at 13.8 µM; actives 65% (n = 1,500); AID 743200; in the data active means inhibition above about 25%
LD9 cytotox – LD9 cell cytotoxicity, PrPc inhibitor counter-screen | shares compounds with PrPC TRFRET | inhibition, % at 13.8 µM | AID 743201 | actives 29% (n = 1,500) | LD9 cells cytotoxicity, luminescence viability; in the data active means inhibition above about 9.5%
Active calls of the source: *; i = inactive; . = no result shown. This is a sample that favours compounds with a hit; in the whole collection about 1.9% have one here.

SMILES	PriA SSB inh	RecA splice inh	BJeLR lethal	PrP UTR inh	PfHsp40 rescue	PrPC TRFRET	PrPC TRFRET cf	LD9 cytotox
COc1ccc(Cl)cc1NC(=O)Cn1c(C)cc(C)c(-c2nc(-c3ccc(F)cc3)no2)c1=O	2.0	.	.	.	.	.	.	.
Cc1ccc(-c2csc(NC(=O)C3=COCCO3)n2)cc1	-11.5	0.2	-3.5	-91.8	6.2	10.6	.	.
O=C(O)CCC(=O)NNC(=O)COc1ccc2ccccc2c1Br	-27.4	1.6	1.1	5.9	0.7	45.9*	85.2*	-0.5
COc1ccccc1C(=O)NC(=S)/C=C1/N(C)c2ccccc2C1(C)C	2.4	-0.3	1.2	-11.0	0.4	28.7*	48.7*	11.0*
CC(=O)c1ccc(CCCCCCCCCC(=O)O)s1	-0.4	-1.6	-7.5	1.1	1.6	76.1*	68.3*	-9.6
Oc1ccc(/C(Cc2ccccn2)=N\Nc2ccccc2)c(O)c1	.	19.0	-2.3	-6.6	2.3	5.3	.	.
Cc1nc2ccccc2nc1SCC(=O)N1CCC(C)CC1	4.0	0.8	4.1	-7.2	-0.5	55.4*	50.2*	4.7
CCOc1ccc(/C(O)=C2/C(=O)C(=O)N(c3ccccn3)C2c2ccc(C)cc2)c(C)c1 (stereo unspecified)	.	-0.4	0.3	-7.8	-0.3	39.7*	51.8*	-2.9
Cc1ccc(-n2nc3c(=S)[nH]nc(C)c3c2C)cc1	-11.7	-1.4	14.5	-11.0	-1.8	110.5*	122.4*	-0.3
CC(C)Oc1ccc(CNC(=O)c2ccc3c(c2)N(C)CCS3)cc1	7.5	-5.3	-3.3	-21.1	0.0	25.4*	44.1*	-4.3
CN(C)S(=O)(=O)Oc1cccc(C(=O)Nc2cccc(Cl)c2)c1	-28.1	.	11.9	-47.8	-0.2	24.4*	22.3	19.8*
O=C(O)c1sccc1F	-12.0	.	.	.	.	.	.	.
C/C=C(/C)C(=O)Nc1cccc(C2=NOC3(C2)C[C@@H](C(N)=O)N(C(=O)[C@H]2CCC(=O)N2)C3)c1 (stereo partly specified)	-5.2	-0.5	0.3	-13.5	-0.4	1.8	.	.
O=[N+]([O-])c1ccc2c(c1N1CCCCC1)=NC1(CCCCC1)[N+]=2[O-]	4.8	2.5	-2.4	-17.7	-0.7	-38.8	.	.
O=C(COc1ccc2ccccc2c1Br)Nc1cccnc1	-4.0	-0.5	1.3	-17.8	-0.1	47.5*	68.1*	-3.2
COc1ccc(N(C(C)C(=O)N2CCCC2)S(C)(=O)=O)cc1 (stereo unspecified)	-20.8	1.1	-4.6	-19.5	-1.5	49.7*	-0.4	-8.4
Cc1cccc(/C=N/NC(=O)c2c(-c3ccccc3)noc2C)c1O	.	.	6.3	-1.5	-0.2	25.9*	21.6	-5.5
COc1cccc(C=NN2C(=O)CSC2=S)c1O	92.9	.	.	.	.	.	.	.
Cc1ccc(Sc2c(O)c3ccccc3n(C)c2=O)cc1	-9.9	-2.2	3.0	-5.4	1.0	44.7*	59.1*	-10.8
O=C(CNc1cccc([N+](=O)[O-])c1)NN=Cc1ccc([N+](=O)[O-])o1	-3.1	.	.	.	.	.	.	.
OC[C@@H]1CN(Cc2ccc(Cl)cc2)C[C@H](n2cnc3c(NC4CCC4)ncnc32)O1	.	.	.	.	.	26.1*	22.7	-6.2
NCCc1nc(-c2ccccn2)no1	-9.0	.	.	.	.	.	.	.
CCCN(CCC)c1ccc(C(=S)N2CCN(C(=S)Nc3ccccc3)CC2)cc1	-2.0	.	.	.	.	.	.	.
NS(=O)(=O)c1ccc(CCNC(=O)[C@@H]2CSc3nccc(=O)n3C2)cc1	-11.0	.	.	.	.	.	.	.
COc1ccccc1C(=O)O/N=C(\N)c1ccccn1	i	-4.1	9.4	-67.3	-1.8	-6.7	.	.
O=C(c1ccc(C(F)(F)F)cc1)C1CCCN(C(=O)CCc2ccncc2)C1 (stereo unspecified)	9.4	-2.5	5.3	-10.7	-0.8	7.0	.	.
COc1ccc(OCCNC(=O)c2ccc3nc(C)c(N(C)C(=O)CCc4ccccc4)n3c2)cc1	.	.	.	.	.	59.4*	-3.0	0.5
COc1ccc(Cl)cc1N1CCn2c1nc1c2c(=O)n(CC(=O)C(C)(C)C)c(=O)n1C	0.0	.	.	.	.	.	.	.
CCCOc1ccc(/C(O)=C2\C(=O)C(=O)N(c3ccccn3)C2c2ccccc2F)cc1C (stereo unspecified)	.	0.5	7.9	6.9	-1.0	44.5*	89.4*	-3.2
